Laboratory results published in PubChem BioAssay AID1159580 (chemical genetic matrix, 2015).
Out of some 5,500 compounds screened, about 2,000 (36%) were called active. Inconclusive results (about 18%) are left out. Rule as the data show it: active = normalized growth mostly below about 0.91 (no sharp cut-off); inconclusive = no clear call, values can overlap the other calls; inactive = mostly above about 0.92. Some of the results follow.

Experiment: chemical genetic growth profiling, strain panel (AID 1159580);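 also: tested at 20 µM; growth read once vehicle control cultures reached saturation at 30 °C; 1 = growth at the plate median or of vehicle wells; lower values mean less growth of the strain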
Details: growth OD

Measured: normalized growth

CC(=O)NCCCCCC(=O)O
inactive: S. cerevisiae deletion strains, locus YJL187C, strain SWE1, stronger effect = lower value 1.01 | S. cerevisiae deletion strains, locus YJR043C, strain POL32, stronger effect = lower value 1.01 | S. cerevisiae deletion strains, locus YJR075W, strain HOC1, stronger effect = lower value 1.02 | S. cerevisiae deletion strains, locus YKL009W, strain mrt4, stronger effect = lower value 0.997 | S. cerevisiae deletion strains, locus YKL068W, stronger effect = lower value 0.994 | S. cerevisiae deletion strains, locus YKL085W, strain MDH1 (second series), stronger effect = lower value 0.989 | S. cerevisiae deletion strains, locus YKL085W, strain MDH1, stronger effect = lower value 0.989 | S. cerevisiae deletion strains, locus YKL160W, strain elf1, stronger effect = lower value 1.03 | S. cerevisiae deletion strains, locus YKL190W, strain CNB1, stronger effect = lower value 1.01 | S. cerevisiae deletion strains, locus YKR001C, strain vps1, stronger effect = lower value 1.01 | S. cerevisiae deletion strains, locus YKR026C, strain gcn3, stronger effect = lower value 0.963 | S. cerevisiae deletion strains, locus YKR091W, strain srl3, stronger effect = lower value 0.985 | S. cerevisiae deletion strains, locus YLL001W, strain dnm1, stronger effect = lower value 1.01 | S. cerevisiae deletion strains, locus YLL026W, stronger effect = lower value 1.01 | S. cerevisiae deletion strains, locus YLL041C, strain sdh2, stronger effect = lower value 0.994 | S. cerevisiae deletion strains, locus YLR027C, strain aat2, stronger effect = lower value 1.02 | S. cerevisiae deletion strains, locus YLR039C, strain RIC1, stronger effect = lower value 1.04 | S. cerevisiae deletion strains, locus YLR058C, strain SHM2, stronger effect = lower value 1.02 | S. cerevisiae deletion strains, locus YLR102C, strain apc9, stronger effect = lower value 0.989 | S. cerevisiae deletion strains, locus YLR221C, strain rsa3, stronger effect = lower value 1 | S. cerevisiae deletion strains, locus YLR258W, strain gsy2, stronger effect = lower value 0.992 | S. cerevisiae deletion strains, locus YLR262C, strain YPT6 (second series), stronger effect = lower value 1.02 | S. cerevisiae deletion strains, locus YLR262C, strain YPT6, stronger effect = lower value 1.07 | S. cerevisiae deletion strains, locus YLR268W, strain sec22, stronger effect = lower value 0.996 | S. cerevisiae deletion strains, locus YLR320W, strain mms22, stronger effect = lower value 1 | S. cerevisiae deletion strains, locus YLR330W, strain CHS5, stronger effect = lower value 1.01 | S. cerevisiae deletion strains, locus YLR342W, strain FKS1 (second series), stronger effect = lower value 1 | S. cerevisiae deletion strains, locus YLR342W, strain FKS1, stronger effect = lower value 0.982 | S. cerevisiae deletion strains, locus YLR357W, strain rsc2, stronger effect = lower value 1.01 | S. cerevisiae deletion strains, locus YLR370C, strain arc18, stronger effect = lower value 0.991 | S. cerevisiae deletion strains, locus YLR371W, strain rom2, stronger effect = lower value 0.983 | S. cerevisiae deletion strains, locus YLR384C, strain iki3, stronger effect = lower value 0.983 | S. cerevisiae deletion strains, locus YLR418C, strain cdc73, stronger effect = lower value 0.963 | S. cerevisiae deletion strains, locus YML016C, strain PPZ1, stronger effect = lower value 1.01 | S. cerevisiae deletion strains, locus YML032C, strain rad52, stronger effect = lower value 0.986 | S. cerevisiae deletion strains, locus YML120C, strain ndi1, stronger effect = lower value 1.01 | S. cerevisiae deletion strains, locus YML124C, strain tub3, stronger effect = lower value 0.989 | S. cerevisiae deletion strains, locus YMR058W, strain fet3, stronger effect = lower value 0.981 | S. cerevisiae deletion strains, locus YMR078C, strain ctf18, stronger effect = lower value 1 | S. cerevisiae deletion strains, locus YMR125W, strain sto1, stronger effect = lower value 0.986 | S. cerevisiae deletion strains, locus YMR129W, stronger effect = lower value 0.976 | S. cerevisiae deletion strains, locus YMR205C, strain PFK2, stronger effect = lower value 0.968 | S. cerevisiae deletion strains, locus YMR223W, strain ubp8, stronger effect = lower value 0.976 | S. cerevisiae deletion strains, locus YMR231W, strain pep5, stronger effect = lower value 0.978 | S. cerevisiae deletion strains, locus YMR307W, strain GAS1, stronger effect = lower value 1.01 | S. cerevisiae deletion strains, locus YNL067W, strain RPL9B, stronger effect = lower value 1.02 | S. cerevisiae deletion strains, locus YNL071W, strain lat1, stronger effect = lower value 0.989 | S. cerevisiae deletion strains, locus YNL209W, strain ssb2, stronger effect = lower value 0.994 | S. cerevisiae deletion strains, locus YNL233W, strain BNI4, stronger effect = lower value 1.03 | S. cerevisiae deletion strains, locus YNL248C, strain rpa49, stronger effect = lower value 1.01 | S. cerevisiae deletion strains, locus YNL250W, strain rad50, stronger effect = lower value 0.992 | S. cerevisiae deletion strains, locus YNL271C, strain bni1, stronger effect = lower value 0.971 | S. cerevisiae deletion strains, locus YNL298W, strain CLA4, stronger effect = lower value 0.986 | S. cerevisiae deletion strains, locus YNL307C, strain MCK1, stronger effect = lower value 0.988 | S. cerevisiae deletion strains, locus YNL322C, strain KRE1 (second series), stronger effect = lower value 0.995 | S. cerevisiae deletion strains, locus YNL322C, strain KRE1, stronger effect = lower value 1.01 | S. cerevisiae deletion strains, locus YNR049C, strain mso1, stronger effect = lower value 0.973 | S. cerevisiae deletion strains, locus YNR052C, strain pop2, stronger effect = lower value 0.995 | S. cerevisiae deletion strains, locus YOL006C, strain TOP1, stronger effect = lower value 1.09 | S. cerevisiae deletion strains, locus YOL012C, strain htz1 0.886 | S. cerevisiae deletion strains, locus YOL147C, strain pex11, stronger effect = lower value 0.988 | S. cerevisiae deletion strains, locus YOR001W, strain rrp6, stronger effect = lower value 1.04 | S. cerevisiae deletion strains, locus YOR061W, strain CKA2, stronger effect = lower value 1.02 | S. cerevisiae deletion strains, locus YOR069W, strain VPS5, stronger effect = lower value 1.01 | S. cerevisiae deletion strains, locus YOR070C, strain gyp1, stronger effect = lower value 0.994 | S. cerevisiae deletion strains, locus YOR080W, strain dia2, stronger effect = lower value 0.988 | S. cerevisiae deletion strains, locus YOR083W, strain WHI5, stronger effect = lower value 1.06 | S. cerevisiae deletion strains, locus YOR106W, strain vam3, stronger effect = lower value 1.01 | S. cerevisiae deletion strains, locus YOR136W, strain idh2, stronger effect = lower value 0.985 | S. cerevisiae deletion strains, locus YOR144C, strain elg1, stronger effect = lower value 0.978 | S. cerevisiae deletion strains, locus YOR184W, strain ser1, stronger effect = lower value 0.982 | S. cerevisiae deletion strains, locus YOR265W, strain rbl2, stronger effect = lower value 1.01 | S. cerevisiae deletion strains, locus YOR270C, strain vph1, stronger effect = lower value 0.968 | S. cerevisiae deletion strains, locus YOR290C, strain snf2, stronger effect = lower value 0.939 | S. cerevisiae deletion strains, locus YOR316C, strain cot1, stronger effect = lower value 0.987 | S. cerevisiae deletion strains, locus YPL051W, strain arl3, stronger effect = lower value 1.02 | S. cerevisiae deletion strains, locus YPL055C, strain LGE1, stronger effect = lower value 1.07 | S. cerevisiae deletion strains, locus YPL078C, strain atp4, stronger effect = lower value 1 | S. cerevisiae deletion strains, locus YPL106C, strain sse1, stronger effect = lower value 0.977 | S. cerevisiae deletion strains, locus YPL240C, strain hsp82, stronger effect = lower value 0.99 | S. cerevisiae deletion strains, locus YPR119W, strain clb2, stronger effect = lower value 0.993 | S. cerevisiae deletion strains, locus YPR141C, strain kar3, stronger effect = lower value 0.989 | S. cerevisiae deletion strains, locus YPR163C, strain tif3, stronger effect = lower value 0.98 | S. cerevisiae deletion strains, locus YPR167C, strain met16, stronger effect = lower value 0.977 | S. cerevisiae deletion strains, strain wtn01, stronger effect = lower value 0.976 | S. cerevisiae strains, strain wild type, stronger effect = lower value 1.01
